The structures appear in SMILES notation. Active and inactive are the calls of the source. The call rests on the fitted dose curve.
Potency means the concentration at half of the fitted maximal effect.

Glucocorticoid receptor (Homo sapiens), sequence (P04150 whole entry, looked up): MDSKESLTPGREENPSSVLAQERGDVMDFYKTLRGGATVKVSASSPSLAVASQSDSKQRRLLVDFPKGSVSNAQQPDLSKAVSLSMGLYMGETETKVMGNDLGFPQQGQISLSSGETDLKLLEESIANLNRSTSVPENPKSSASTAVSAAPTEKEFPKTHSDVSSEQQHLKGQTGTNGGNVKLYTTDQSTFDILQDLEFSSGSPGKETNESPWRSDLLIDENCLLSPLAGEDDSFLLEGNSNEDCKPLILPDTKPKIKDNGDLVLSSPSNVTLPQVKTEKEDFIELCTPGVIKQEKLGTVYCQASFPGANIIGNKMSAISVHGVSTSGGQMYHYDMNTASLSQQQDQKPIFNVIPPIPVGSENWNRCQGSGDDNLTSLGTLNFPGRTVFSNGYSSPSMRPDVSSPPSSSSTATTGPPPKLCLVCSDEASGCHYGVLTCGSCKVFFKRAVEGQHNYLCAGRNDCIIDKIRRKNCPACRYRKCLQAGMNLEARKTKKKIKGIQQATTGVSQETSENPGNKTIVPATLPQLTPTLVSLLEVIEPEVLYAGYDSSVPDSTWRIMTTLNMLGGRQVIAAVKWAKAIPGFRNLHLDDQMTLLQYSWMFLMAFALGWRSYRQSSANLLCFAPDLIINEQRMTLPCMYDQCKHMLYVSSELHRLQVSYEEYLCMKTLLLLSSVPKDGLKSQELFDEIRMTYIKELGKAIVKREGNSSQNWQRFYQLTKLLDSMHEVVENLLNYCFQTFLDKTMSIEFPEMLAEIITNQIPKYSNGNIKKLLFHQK

For this experiment, the target named is Glucocorticoid receptor (Homo sapiens) (UniProt P04150). The experiment is described as follows: GR-EFC Redistribution (AID 451). Conditions: CHO-K1 GR-EFC translocation, beta-gal luminescence, 2 h. The source says:
NIH Molecular Libraries Screening Centers Network [MLSCN]
NIH Chemical Genomics Center [NCGC]
The glucocorticoid receptor (GR) is a cytoplasmic receptor that belongs to the nuclear receptor family of ligand-dependent transcription factors. Upon glucocorticoid binding to its receptor, the glucocorticoid-GR complex translocates into the nucleus, where it binds as a dimer to specific DNA sequences (glucocorticoid response elements), enhancing or suppressing transcription of a wide variety of glucocorticoid-responsive genes. In addition to their important roles in normal physiology and metabolism, glucocorticoids are administered exogenously as treatments for a wide variety of allergic, autoimmune, and neoplastic conditions. Identification of compounds that modulate aspects of GR signalling would be useful in dissecting glucocorticoid response pathways as well as developing GR modulators with more targeted clinical effects.
Traditionally, GR modulators have been identified using receptor binding or direct transactivation assays. However, assays for glucocorticoid-dependent nuclear translocation can also be used to screen for compounds affecting GR signaling.
Immunocytochemical staining has been used to assay for GR translocation, but is not suitable for high throughout screening due to the multiple reagent addition and wash steps required. Recently, a novel cell-based GR assay in Enzyme Fragment Complementation (EFC) format was developed by DiscoveRx (Fremont, CA). The assay uses EFC of b-galactosidase (b-gal) as an indicator of GR-translocation in engineered CHO-K1 biosensor cells. The enzyme acceptor (EA) fragment of b-gal resides in the nucleus , as designed through the use of a proprietary set of sequence additions and modifications. The small peptide enzyme donor (ED) fragment of b-gal is fused directly to the C-terminus of GR, and is localized in the cytoplasm is the absence of receptor signaling. Upon binding to a GR ligand, the complex translocates to the nucleus, where intact enzyme activity is restored by complementation and b-gal activity is detected. We optimized this GR-EFC assay in homogenous 1536-well plate assay format for high throughput screening.
NCGC Assay Protocol Summary:
CHO-K1 cells stably expressing NLS-enzyme acceptor fragment (EA) of b-gal and GR-enzyme donor (ED) fragment of b-gal were maintained in F12 medium (Invitrogen, Carlsbad, CA) at 37 Celsius degrees under a humidified atmosphere containing 5% CO2 and 95% air. The medium contained 10% FBS, 2 mM L-glutamine, 50 U/ml penicillin 50 ug/ml streptomycin, and 250 ug/ml hygromycin and 500 ug/ml G418 (Invitrogen).
GR-translocation was measured beta-gal enzyme activity using the PathHunter Detection Kit containing cell membrane permeablizing reagent and beta-gal substrate (DiscoveRx, Fremont, CA). All compounds were screened as titrations from 0.6 nM to 46 uM final concentration. The assay was performed in 1536-well format as follows:
5 uL cell suspension (1,000 cells)/well
Incubation at 37 Celsius degrees for two hours
1.25 uL 1X detection buffer from the kit supplied by DiscoveRx
Incubation at room temperature for one hour
Read plate in luminescence mode in ViewLux plate reader (PerkinElmer)
Keywords: NIH Roadmap, MLSCN, MLI, MLSMR, GR-EFC, GREFC, qHTS, NCGC
Consider `CC(C)[C@]1(NC(=O)[C@H]2C=C3c4cccc5[nH]cc(c45)C[C@H]3N(C)C2)O[C@@]2(O)[C@H]3CCCN3C(=O)[C@H](Cc3ccccc3)N2C1=O`, for which the Potency is > 46 µM (inactive).
With `N[C@@H](Cc1cc(O)c(O)cc1O)C(=O)O` the figure was > 46 µM (inactive); with `C[C@@H](CO)NC(=O)[C@H]1C=C2c3cccc4[nH]cc(c34)C[C@H]2N(C)C1`, > 46 µM (inactive).
The same measure for `CC[C@H]1CN2CC[C@@H]1C[C@@H]2[C@H](O)c1ccnc2ccccc12`: > 46 µM (inactive); for `CCCCCC[C@H]1C(=O)O[C@@H](C)[C@H](NC(=O)c2cccc(NC=O)c2O)C(=O)O[C@@H](C)[C@@H]1OC(=O)CC(C)C`: > 46 µM (inactive); for `NC(N)=Nc1ccc2[nH]c3c(c2c1)C[C@]1(O)[C@@H]2Cc4ccc(O)c5c4[C@]1(CCN2CC1CC1)[C@H]3O5`: > 46 µM (inactive).
With `C=CCN1C[C@@H](C)N([C@H](c2ccc(C(=O)N(CC)CC)cc2)c2cccc(OC)c2)C[C@H]1C` the figure was > 46 µM (inactive).
For the molecule `CN1[C@@H]2CC[C@H]1CC(O[C@@H](c1ccccc1)c1ccccc1N)C2` (stereo not given in full), the Potency was > 46 µM (inactive).
Take `COc1cc2c(cc1OC)-c1c(OC)c(OC)c(CO)c3c1[C@H](C2)N(C)CC3`: the Potency is > 46 µM (inactive).
The same measure for `N[C@]1(C(=O)O)CC[C@@H](C(=O)O)C1`: > 46 µM (inactive); for `C[C@@H](Cc1cccc(C(F)(F)F)c1)NCCCc1ccccc1`: > 46 µM (inactive); for `O=C(CCCN1CCC2(CC1)C(=O)N(CCc1ccc(N=C=S)cc1)CN2c1ccccc1)c1ccc(F)cc1`: > 46 µM (inactive).
Consider `C[C@H](N[C@@H](C)CCc1ccccc1)[C@H](O)c1ccc(O)cc1`, for which the Potency is > 46 µM (inactive).
With `C[C@H]1CCCC=CC2C[C@H](O)C[C@@H]2[C@H](O)/C=C\C(=O)O1` (stereo not given in full) the figure was > 46 µM (inactive).
As to `CCCN1CCc2cccc3c2[C@@H]1Cc1ccc(O)c(O)c1-3`, the Potency is > 46 µM (inactive).
On to `CC1(C)[C@@H]2CC[C@]1(C)CN(CCC[N+](C)(C)C)C2`, for which the Potency is > 9.22 µM (inactive).
With `CC[C@H](CO)NC(=O)[C@H]1C=C2c3cccc4[nH]cc(c34)C[C@H]2N(C)C1` the figure was > 46 µM (inactive).
The same measure for `N[C@@H]1CCc2cc(O)c(O)cc2C1`: > 46 µM (inactive); for `C=C[C@@H]1CN2CC[C@H]1C[C@H]2[C@@H](O)c1ccnc2ccccc12`: > 46 µM (inactive); for `CC(=O)N1C[C@@H]2C[C@H](C1)c1cccc(=O)n1C2`: > 46 µM (inactive).
With `COc1ccc2[nH]c3c(c2c1)CCN=C3C` the figure was > 20.6 µM (inactive).
With `NC(=O)c1ccc(OC[C@H](O)CN2CC=C(c3ccc(F)cc3)CC2)cc1`, the Potency was > 46 µM (inactive).
The same measure for `COC[C@@H]1OC(=O)c2coc3c2[C@]1(C)C1=C(C3=O)[C@H]2CCC(=O)[C@]2(C)C[C@@H]1OC(C)=O`: > 46 µM (inactive); for `CN1CCc2cc3c(cc2[C@@H]1[C@H]1OC(=O)c2c1ccc1c2OCO1)OCO3`: > 46 µM (inactive); for `CC[C@@]12CCCN3CC[C@@]4(c5ccc(OC)c(O)c5N(C(C)=O)[C@H]4CC1)[C@H]32`: > 46 µM (inactive).
Consider `C[C@H]1CC[C@@H]2[C@@H](C)C(=O)O[C@H]3O[C@@]4(C)CC[C@@H]1[C@]32OO4`, for which the Potency is > 46 µM (inactive).
The same measure for `NCC[Se][Se]CCN`: > 9.22 µM (inactive); for `CC(C)(C)[C@@]1(O)C[C@@H]2OC(=O)C[C@@]23C(=O)O[C@H]2OC(=O)[C@@H](O)[C@]231`: > 46 µM (inactive); for `OC[C@H]1CCCN2CCCC[C@@H]12`: > 46 µM (inactive).
The same measure for `COc1ccc2c(c1O)-c1c(OC)c(OC)cc3c1[C@@H](C2)N(C)CC3`: > 46 µM (inactive); for `CCCCCC[C@H]1C(=O)O[C@H](C)[C@H](NC(=O)c2cccc(NC=O)c2O)C(=O)O[C@@H](C)[C@H]1OC(=O)CC(C)C`: > 20.6 µM (inactive); for `C=C(C)[C@H]1Cc2c(ccc3c2O[C@H]2COc4cc(OC)c(OC)cc4[C@@H]2C3=O)O1`: > 46 µM (inactive).
With `CNc1ccc2oc(C[C@@H]3O[C@@]4(CC[C@H]3C)O[C@@H]([C@@H](C)C(=O)c3ccc[nH]3)[C@@H](C)C[C@H]4C)nc2c1C(=O)O` the figure was > 46 µM (inactive); with `CCN1C[C@@]2(COC(=O)c3ccccc3N3C(=O)C[C@H](C)C3=O)CC[C@H](OC)[C@@]34[C@@H]5CC6[C@@H](OC)C[C@@](O)([C@H]5[C@H]6OC)C(O)([C@@H]13)[C@@H](OC)[C@H]24`, > 46 µM (inactive).
For the molecule `CC(C)(C)c1ccc(O)c(C[N+](C)(C)C)c1`, the Potency is > 9.22 µM (inactive).
With `C[C@H](N)c1cccc(Cl)c1Cl` the figure was > 46 µM (inactive); with `CCCN1CCC[C@H](c2cccc(C#N)c2)C1`, > 46 µM (inactive).
The same measure for `C[N+]1(C)CCO[C@@](O)(c2ccc(-c3ccc([C@]4(O)C[N+](C)(C)CCO4)cc3)cc2)C1`: > 46 µM (inactive).
The same measure for `CN[C@@H](C)[C@@H](O)c1ccccc1`: > 46 µM (inactive).
Consider `COc1cc2c(cc1OC)-c1c(O)c(OC)cc3c1[C@@H](C2)N(C)CC3`, for which the Potency is > 46 µM (inactive).

The values above are taken from PubChem BioAssay (NCATS).
